# Reference: PubChem BioAssay AID588324 (National Center for Advancing Translational Sciences (NCATS), 2011)
# Records with an inconclusive call do not appear. A number with no mark means an inactive call. Active and inactive are the calls of the source. Calls follow the shape of the dose curve; as a rule, active = well fitted inhibition curve with a large enough effect; inconclusive = small, poorly fitted or top-dose-only effect; inactive = flat fitted curve, though single readings scatter.
# System: Trypanosoma cruzi 6-phosphofructokinase
# Assay: Confirmatory Assay to Find Inhibitors of T. brucei phosphofructokinase: Counter Screen against T cruzi PFK
# Conditions: ADP-Glo luminescence, 45 min; series mostly up to 57.5 µM; activity, negative = inhibition: at the top concentration
# From the text: Various species of the protozoan family Trypanosomatidae are responsible for a range of serious human diseases in tropical and subtropical areas of the world. […] Many of the disorders caused by trypanosomatids are fatal if left untreated, but most currently used drugs are inefficient and toxic. […] Oxidative metabolism involving the mitochondrial tricarboxylic acid cycle and oxidative phosphorylation are repressed in these parasites, and recent RNA interference (RNAi) experiments have shown that even partial depletion of certain individual glycolytic enzymes can lead to the death of cultured parasites. One such glycolytic enzyme, phosphofructokinase (PFK), catalyzes the formation of fructose-1,6-bisphosphate (F1,6BP) and ADP from fructose-6-phosphate (F6P) and ATP, and in many metabolic circumstances makes an important contribution to the control of flux through the glycolytic pathway. As a specific glycolytic target, PFK is particularly attractive as it catalyzes the first irreversible step in glycolysis, and structural and kinetic studies have shown very substantial and essential differences from corresponding host enzymes, allowing for the discovery of parasite-selective inhibitors. Confirmed qHTS active compounds were tested against T cruzi PFK. A luminescent biochemical assay was performed that used luciferase-based nucleotide detection (ADP-Glo, Promega) to examine the effect of identified actives against another trypanosomal isoform of PFK, namely Trypansoma cruzi, for target specificity. The assay is identical in concept to the T. brucei PFK qHTS assay, but instead uses the T. cruzi isoform of PFK (expressed and purified by U. of Edinburgh). NIH Molecular Libraries Probe Production Network [MLPCN] NIH Chemical Genomics Center [NCGC] Grant: 1 R03 MH092153-01 PI Name: Malcolm Walkinshaw, University of Edinburgh
# Substrate buffer was dispensed into white, solid 1536-well plates at 3 uL/well in 0.1M triethanolamine (TEA) buffer, pH 8.0, containing final concentrations of 5 mM MgCl2, 0.01% Tween20, 0.6mM fructose-6-phosphate (F6P) and 0.1mM ATP. Then, 23nl of compounds or DMSO were delivered to each well using a pin tool. One uL of T. cruzi PFK (0.1M TEA, 0.01% Tween20, 0.1% bovine serum albumin (BSA) and […] PFK, final concentrations) was then dispensed, and plates were incubated at room temperature for 45 min. The luminescent detection reagent, ADP-Glo (Promega), was then added in two steps: the first reagent, ADP-Glo (which converts remaining uncatalyzed ATP), was added at 2.5uL/well and incubated for ten minutes at room temperature, and the second component, Kinase Detection reagent (which converts ADP to ATP as a substrate for luciferase-based luminescence), was added immediately after at 5uL/well, followed by one final ten minute room temperature incubation. The plates were measured on a ViewLux plate reader for luminescent signal using a clear filter with a one second exposure. The %Activity was determined from the corrected luminescence values. 1x (1.25nM) and 0x PFK enzyme controls (untreated) were included to normalize %Activity of identified inhibitors; 0x enzyme values corresponded to 100%Activity (full inhibition), while 1x PFK enzyme values were used to normalize 0% Activity (no inhibition).
SMILES,Potency,"activity, negative = inhibition [%]"
Cc1cc(NS(=O)(=O)c2ccc(C(=O)NCc3ccc(Cl)c(Cl)c3)cc2)no1,2910 nM (active),
Cc1cc(NS(=O)(=O)c2ccc(NC(=O)CCc3ccc(Cl)c(Cl)c3)cc2)no1,6510 nM (active),
O=C(Cc1ccc(Cl)c(Cl)c1)Nc1ccc(S(=O)(=O)Nc2ccn[nH]2)cc1,730 nM (active),
O=C(Cc1ccc(Cl)c(Cl)c1)Nc1ccc(S(=O)(=O)Nc2cccc(C(=O)O)c2)cc1,580 nM (active),
O=C(Cc1ccc(Cl)c(Cl)c1)Nc1ccc(S(=O)(=O)Nc2cncnc2)cc1,730 nM (active),
Cc1cc(NS(=O)(=O)c2ccc(NC(=O)Cc3cccc(Cl)c3)cc2)no1,2590 nM (active),
O=C(Cc1ccc(Cl)c(Cl)c1)Nc1ccc(S(=O)(=O)O)cc1,461 nM (active),
Cc1cc(NC(=O)c2ccc(NC(=O)Cc3ccc(Cl)c(Cl)c3)cc2)no1,,-18.9
O=C(Cc1ccc(Cl)c(Cl)c1)Nc1ccc(S(=O)(=O)Nc2cccc(O)c2)cc1,1630 nM (active),
Cc1cc(NS(=O)(=O)c2ccc(NC(=O)Cc3ccc(Cl)cc3Cl)cc2)no1,14600 nM (active),
Cc1cc(NS(=O)(=O)c2ccc(NC(=O)Cc3ccc(Cl)c(F)c3)cc2)no1,651 nM (active),
Cc1cc(N[S+](=O)([O-])c2ccc3cc(NC(=O)Cc4ccc(Cl)c(Cl)c4)ccc3c2)no1,4610 nM (active),
Cc1cc(N[S+](=O)([O-])c2ccc(NC(=O)Cc3ccc(Cl)nc3)cc2)no1,20600 nM (active),
Cc1cc(NS(=O)(=O)c2ccc(NC(=O)Cc3ccc(Cl)cc3)cc2)no1,1460 nM (active),
O=C(Cc1ccc(Cl)c(Cl)c1)Nc1ccc(S(=O)(=O)Nc2ccon2)cc1,130 nM (active),
CCOC(=O)c1cccc(NS(=O)(=O)c2ccc(NC(=O)Cc3ccc(Cl)c(Cl)c3)cc2)c1,,-18
Cc1cc(NS(=O)(=O)c2cccc(NC(=O)Cc3ccc(Cl)c(Cl)c3)c2)no1,16300 nM (active),
Cc1cc(NS(=O)(=O)c2ccc(NC(=O)Cc3ccc(Cl)c(Cl)c3)cc2)on1,231 nM (active),

SMILES,Potency,"activity, negative = inhibition [%]"
Cc1cc(NS(=O)(=O)c2ccc(NC(=O)Cc3ccc(C)c(C)c3)cc2)no1,6510 nM (active),
Cc1cc(NS(=O)(=O)c2ccc(NC(=O)Cc3ccc(Cl)c(C(F)(F)F)c3)cc2)no1,919 nM (active),
O=C(Cc1ccc(Cl)c(Cl)c1)Nc1ccc(S(=O)(=O)Nc2ccc(C(=O)O)cc2)cc1,291 nM (active),
Cc1cc(NC(=O)c2csc(NC(=O)Cc3ccc(Cl)c(Cl)c3)n2)no1,,-18.8
Cc1cc(N(C)S(=O)(=O)c2ccc(NC(=O)Cc3ccc(Cl)c(Cl)c3)cc2)no1,2060 nM (active),
CN(C)c1cccc(NS(=O)(=O)c2ccc(NC(=O)Cc3ccc(Cl)c(Cl)c3)cc2)c1,11600 nM (active),
Cc1cc(NS(=O)(=O)c2ccc(NC(=O)Cc3ccc(Cl)c(Cl)c3)cc2)no1,231 nM (active),
Cc1cc(NS(=O)(=O)CCNC(=O)Cc2ccc(Cl)c(Cl)c2)no1,16300 nM (active),
Cc1cc(NS(=O)(=O)c2ccc(NC(=O)Cc3ccc4ccccc4c3)cc2)no1,1830 nM (active),
Cc1cc(NS(=O)(=O)c2ccc(NC(=O)Cc3ccc(C)c(F)c3)cc2)no1,4610 nM (active),
O=C(Cc1ccc(Cl)c(Cl)c1)Nc1ccc(S(=O)(=O)Nc2ccccc2)cc1,16300 nM (active),
Cc1cc(NS(=O)(=O)Cc2ccc(NC(=O)Cc3ccc(Cl)c(Cl)c3)cc2)no1,3260 nM (active),
Cc1cc(NS(=O)(=O)c2ccc(NCCc3ccc(Cl)c(Cl)c3)cc2)no1,16300 nM (active),
COc1ccc(CC(=O)Nc2ccc(S(=O)(=O)Nc3cc(C)on3)cc2)cc1OC,,-4.76
Cc1cc(NS(=O)(=O)c2ccc(NC(=O)Cc3ccc(Cl)c(Cl)c3)cc2)n(C)n1,1160 nM (active),
Cc1cc(NS(=O)(=O)c2ccc(NS(=O)(=O)Cc3ccc(Cl)c(Cl)c3)cc2)no1,,-20.8
Cc1cc(NS(=O)(=O)c2ccc(N(C)C(=O)Cc3ccc(Cl)c(Cl)c3)cc2)no1,1300 nM (active),
